Experiments:
[1] = target: Calcium/calmodulin-dependent protein kinase type II subunit alpha (Homo sapiens) (UniProt Q9UQM7); details: at 1 µM;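 also: reported value is a mean percent inhibition of CAMK2A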
[2] = target: Calcium/calmodulin-dependent protein kinase type II subunit delta (Homo sapiens) (UniProt Q13557); details: at 0.1 µM
[3] = target: Calcium/calmodulin-dependent protein kinase type II subunit delta (Homo sapiens) (UniProt Q13557); details: at 1 µM
[4] = target: T1, Calcium/calmodulin-dependent protein kinase type IV (Homo sapiens) (UniProt Q16566); details: at 0.1 µM
T1 sequence (whole entry): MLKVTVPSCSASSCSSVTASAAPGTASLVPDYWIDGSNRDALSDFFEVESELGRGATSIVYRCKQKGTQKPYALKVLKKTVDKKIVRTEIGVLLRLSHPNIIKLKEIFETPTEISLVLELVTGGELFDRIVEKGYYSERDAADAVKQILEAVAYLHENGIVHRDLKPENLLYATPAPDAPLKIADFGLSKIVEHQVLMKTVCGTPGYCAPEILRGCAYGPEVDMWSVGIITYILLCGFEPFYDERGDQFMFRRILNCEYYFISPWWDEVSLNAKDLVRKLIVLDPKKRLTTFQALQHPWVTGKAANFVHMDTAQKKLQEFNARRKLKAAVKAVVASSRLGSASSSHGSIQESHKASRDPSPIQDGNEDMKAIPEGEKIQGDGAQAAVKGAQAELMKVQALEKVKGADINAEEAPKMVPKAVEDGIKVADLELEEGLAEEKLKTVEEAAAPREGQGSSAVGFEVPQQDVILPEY

[5] = target: T1, Calcium/calmodulin-dependent protein kinase type IV (Homo sapiens); details: at 1 µM
[6] = target: T2, Serine/threonine-protein kinase Chk1 (Homo sapiens) (UniProt O14757); details: at 0.1 µM
T2 sequence (whole entry): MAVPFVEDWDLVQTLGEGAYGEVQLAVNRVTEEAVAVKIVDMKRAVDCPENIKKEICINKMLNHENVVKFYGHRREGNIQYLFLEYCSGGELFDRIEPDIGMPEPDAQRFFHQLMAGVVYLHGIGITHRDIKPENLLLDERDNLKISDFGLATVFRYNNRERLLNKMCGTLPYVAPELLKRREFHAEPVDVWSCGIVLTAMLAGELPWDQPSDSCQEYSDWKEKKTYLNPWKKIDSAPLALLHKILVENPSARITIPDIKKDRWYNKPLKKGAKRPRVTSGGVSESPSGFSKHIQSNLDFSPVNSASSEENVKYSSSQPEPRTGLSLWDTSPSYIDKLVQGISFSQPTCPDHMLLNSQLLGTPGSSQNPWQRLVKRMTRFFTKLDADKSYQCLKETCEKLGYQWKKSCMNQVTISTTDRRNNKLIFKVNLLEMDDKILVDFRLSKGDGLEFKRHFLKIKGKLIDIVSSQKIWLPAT

[7] = target: T2, Serine/threonine-protein kinase Chk1 (Homo sapiens); details: at 1 µM
[8] = target: Serine/threonine-protein kinase Chk2 (Homo sapiens) (UniProt O96017); details: at 0.1 µM
[9] = target: Serine/threonine-protein kinase Chk2 (Homo sapiens) (UniProt O96017); details: at 1 µM
[10] = target: Death-associated protein kinase 1 (Homo sapiens) (UniProt P53355); details: at 0.1 µM
[11] = target: Death-associated protein kinase 1 (Homo sapiens) (UniProt P53355); details: at 1 µM
[12] = target: T3, Serine/threonine-protein kinase DCLK2 (Homo sapiens) (UniProt Q8N568); details: at 0.1 µM
T3 sequence (whole entry): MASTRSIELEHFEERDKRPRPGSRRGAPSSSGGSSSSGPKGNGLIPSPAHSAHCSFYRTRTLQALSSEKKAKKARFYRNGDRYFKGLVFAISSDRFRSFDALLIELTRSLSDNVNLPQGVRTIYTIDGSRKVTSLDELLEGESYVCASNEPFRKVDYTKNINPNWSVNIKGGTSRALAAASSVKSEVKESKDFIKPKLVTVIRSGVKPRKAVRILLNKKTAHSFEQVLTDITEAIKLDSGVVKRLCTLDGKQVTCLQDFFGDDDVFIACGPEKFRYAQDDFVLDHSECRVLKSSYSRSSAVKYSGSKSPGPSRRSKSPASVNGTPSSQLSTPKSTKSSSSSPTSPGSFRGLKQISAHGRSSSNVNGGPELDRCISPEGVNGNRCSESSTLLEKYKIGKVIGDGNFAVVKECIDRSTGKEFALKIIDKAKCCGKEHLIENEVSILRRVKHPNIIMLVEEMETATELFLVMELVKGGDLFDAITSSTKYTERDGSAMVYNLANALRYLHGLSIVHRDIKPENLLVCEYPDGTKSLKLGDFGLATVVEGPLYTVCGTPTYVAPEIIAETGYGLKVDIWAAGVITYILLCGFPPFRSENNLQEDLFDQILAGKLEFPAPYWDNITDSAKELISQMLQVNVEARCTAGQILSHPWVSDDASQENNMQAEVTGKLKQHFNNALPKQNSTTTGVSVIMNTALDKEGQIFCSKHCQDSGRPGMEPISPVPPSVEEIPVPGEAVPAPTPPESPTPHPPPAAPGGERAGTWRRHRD

[13] = target: MAP kinase-activated protein kinase 2 (Homo sapiens) (UniProt P49137); details: at 0.1 µM
[14] = target: MAP kinase-activated protein kinase 2 (Homo sapiens) (UniProt P49137); details: at 1 µM
[15] = target: MAP kinase-activated protein kinase 3 (Homo sapiens) (UniProt Q16644); details: at 0.1 µM
[16] = target: MAP kinase-activated protein kinase 3 (Homo sapiens) (UniProt Q16644); details: at 1 µM
[17] = target: Serine/threonine-protein kinase MARK1 (Homo sapiens) (UniProt Q9P0L2); details: at 0.1 µM
[18] = target: Serine/threonine-protein kinase MARK1 (Homo sapiens) (UniProt Q9P0L2); details: at 1 µM
[19] = target: MAP/microtubule affinity-regulating kinase 3 (Homo sapiens) (UniProt P27448); details: at 0.1 µM;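 also: mean percent inhibition of MARK3 kinase activity, measured within the GSK PKIS screening panel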
[20] = target: T3, Serine/threonine-protein kinase DCLK2 (Homo sapiens); details: at 1 µM

Chain of MAP/microtubule affinity-regulating kinase 3 (Homo sapiens) (P27448 whole entry, looked up): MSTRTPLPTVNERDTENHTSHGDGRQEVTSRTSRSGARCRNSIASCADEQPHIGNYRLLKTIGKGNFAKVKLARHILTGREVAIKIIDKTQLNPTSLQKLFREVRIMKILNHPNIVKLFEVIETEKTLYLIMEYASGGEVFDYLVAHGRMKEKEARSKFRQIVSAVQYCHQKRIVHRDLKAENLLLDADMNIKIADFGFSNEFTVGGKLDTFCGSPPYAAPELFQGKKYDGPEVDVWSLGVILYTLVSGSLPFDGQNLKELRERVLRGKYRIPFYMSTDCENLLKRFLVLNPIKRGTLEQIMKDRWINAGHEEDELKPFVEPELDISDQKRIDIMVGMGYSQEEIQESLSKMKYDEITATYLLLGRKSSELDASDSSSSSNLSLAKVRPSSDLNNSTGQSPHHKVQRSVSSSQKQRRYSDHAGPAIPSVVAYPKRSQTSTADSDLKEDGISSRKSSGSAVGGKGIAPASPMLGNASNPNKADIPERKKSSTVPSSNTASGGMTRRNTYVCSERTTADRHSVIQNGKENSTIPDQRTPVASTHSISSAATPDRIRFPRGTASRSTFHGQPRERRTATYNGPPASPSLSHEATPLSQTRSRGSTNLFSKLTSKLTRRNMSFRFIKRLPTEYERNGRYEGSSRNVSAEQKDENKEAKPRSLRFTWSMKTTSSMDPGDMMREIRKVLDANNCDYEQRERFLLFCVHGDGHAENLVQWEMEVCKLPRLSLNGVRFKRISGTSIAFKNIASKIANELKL
Chain of Serine/threonine-protein kinase MARK1 (Homo sapiens) (Q9P0L2 whole entry, looked up): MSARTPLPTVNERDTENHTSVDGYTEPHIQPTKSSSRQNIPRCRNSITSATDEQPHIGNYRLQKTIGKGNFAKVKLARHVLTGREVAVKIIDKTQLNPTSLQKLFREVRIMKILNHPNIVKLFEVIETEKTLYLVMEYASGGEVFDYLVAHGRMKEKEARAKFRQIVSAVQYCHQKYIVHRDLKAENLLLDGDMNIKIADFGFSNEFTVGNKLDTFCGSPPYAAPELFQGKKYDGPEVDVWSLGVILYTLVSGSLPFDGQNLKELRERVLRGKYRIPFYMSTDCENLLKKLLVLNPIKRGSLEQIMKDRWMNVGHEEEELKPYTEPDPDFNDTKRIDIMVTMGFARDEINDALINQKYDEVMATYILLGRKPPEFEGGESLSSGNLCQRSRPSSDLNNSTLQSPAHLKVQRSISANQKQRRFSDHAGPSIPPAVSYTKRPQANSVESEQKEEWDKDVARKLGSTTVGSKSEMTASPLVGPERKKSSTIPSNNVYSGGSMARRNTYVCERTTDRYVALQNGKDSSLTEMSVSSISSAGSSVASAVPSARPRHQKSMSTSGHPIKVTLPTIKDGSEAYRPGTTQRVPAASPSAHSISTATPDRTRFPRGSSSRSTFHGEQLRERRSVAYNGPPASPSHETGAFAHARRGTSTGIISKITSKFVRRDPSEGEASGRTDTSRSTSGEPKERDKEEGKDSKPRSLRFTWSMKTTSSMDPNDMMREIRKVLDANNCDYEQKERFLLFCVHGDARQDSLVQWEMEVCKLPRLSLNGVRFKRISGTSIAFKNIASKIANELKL
Chain of Serine/threonine-protein kinase Chk2 (Homo sapiens) (O96017 whole entry): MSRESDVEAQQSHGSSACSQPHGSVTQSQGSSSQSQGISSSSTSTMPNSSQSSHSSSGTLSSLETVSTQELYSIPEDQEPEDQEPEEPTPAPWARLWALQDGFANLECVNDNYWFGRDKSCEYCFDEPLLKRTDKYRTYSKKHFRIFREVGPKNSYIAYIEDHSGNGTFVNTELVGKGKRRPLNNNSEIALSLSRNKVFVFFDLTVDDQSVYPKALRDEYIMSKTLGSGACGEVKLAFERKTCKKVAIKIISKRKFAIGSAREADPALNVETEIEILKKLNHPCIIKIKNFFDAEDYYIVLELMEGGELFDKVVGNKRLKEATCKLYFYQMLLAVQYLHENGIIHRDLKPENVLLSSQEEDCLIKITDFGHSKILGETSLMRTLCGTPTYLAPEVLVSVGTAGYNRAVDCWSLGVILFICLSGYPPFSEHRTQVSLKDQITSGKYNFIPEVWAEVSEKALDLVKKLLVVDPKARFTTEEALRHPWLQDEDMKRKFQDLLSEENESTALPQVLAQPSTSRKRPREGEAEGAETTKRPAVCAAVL
Chain of Death-associated protein kinase 1 (Homo sapiens) (P53355 whole entry, looked up): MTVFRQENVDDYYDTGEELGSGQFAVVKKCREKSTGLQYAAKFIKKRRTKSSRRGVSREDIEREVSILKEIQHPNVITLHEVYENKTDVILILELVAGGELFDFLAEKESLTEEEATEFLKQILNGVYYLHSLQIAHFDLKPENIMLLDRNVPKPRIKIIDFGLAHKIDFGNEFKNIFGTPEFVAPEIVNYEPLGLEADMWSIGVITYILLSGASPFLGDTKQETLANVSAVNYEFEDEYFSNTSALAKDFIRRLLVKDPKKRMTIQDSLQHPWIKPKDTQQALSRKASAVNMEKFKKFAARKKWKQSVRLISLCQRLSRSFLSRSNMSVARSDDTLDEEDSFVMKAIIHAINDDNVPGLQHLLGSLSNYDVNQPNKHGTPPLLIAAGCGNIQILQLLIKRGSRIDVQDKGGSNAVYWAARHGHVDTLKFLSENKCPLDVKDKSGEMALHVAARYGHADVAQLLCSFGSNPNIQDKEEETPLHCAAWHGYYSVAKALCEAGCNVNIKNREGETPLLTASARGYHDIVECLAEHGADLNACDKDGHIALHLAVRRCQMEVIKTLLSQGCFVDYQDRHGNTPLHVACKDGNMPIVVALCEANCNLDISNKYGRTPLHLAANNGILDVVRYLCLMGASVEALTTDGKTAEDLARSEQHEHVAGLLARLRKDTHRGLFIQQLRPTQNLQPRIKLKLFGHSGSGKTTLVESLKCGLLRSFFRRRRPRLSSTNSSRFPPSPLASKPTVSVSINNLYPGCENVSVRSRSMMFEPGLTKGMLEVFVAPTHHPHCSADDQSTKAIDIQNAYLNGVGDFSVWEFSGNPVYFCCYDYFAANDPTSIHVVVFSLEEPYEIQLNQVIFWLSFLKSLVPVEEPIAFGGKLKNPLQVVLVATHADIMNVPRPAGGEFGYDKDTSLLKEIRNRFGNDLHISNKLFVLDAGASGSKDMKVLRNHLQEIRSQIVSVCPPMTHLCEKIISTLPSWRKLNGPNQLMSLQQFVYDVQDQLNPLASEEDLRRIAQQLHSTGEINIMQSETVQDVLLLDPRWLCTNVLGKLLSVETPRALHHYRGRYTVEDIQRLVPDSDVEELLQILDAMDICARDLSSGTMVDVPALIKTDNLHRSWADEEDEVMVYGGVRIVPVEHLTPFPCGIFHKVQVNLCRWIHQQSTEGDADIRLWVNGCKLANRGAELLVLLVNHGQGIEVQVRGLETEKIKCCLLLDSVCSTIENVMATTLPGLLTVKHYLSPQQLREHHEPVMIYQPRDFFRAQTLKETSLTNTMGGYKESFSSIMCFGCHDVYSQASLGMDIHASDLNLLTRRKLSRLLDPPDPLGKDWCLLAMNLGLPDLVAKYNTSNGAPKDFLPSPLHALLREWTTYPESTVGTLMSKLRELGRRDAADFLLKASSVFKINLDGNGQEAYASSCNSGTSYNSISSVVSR
Chain of MAP kinase-activated protein kinase 3 (Homo sapiens) (Q16644 whole entry, looked up): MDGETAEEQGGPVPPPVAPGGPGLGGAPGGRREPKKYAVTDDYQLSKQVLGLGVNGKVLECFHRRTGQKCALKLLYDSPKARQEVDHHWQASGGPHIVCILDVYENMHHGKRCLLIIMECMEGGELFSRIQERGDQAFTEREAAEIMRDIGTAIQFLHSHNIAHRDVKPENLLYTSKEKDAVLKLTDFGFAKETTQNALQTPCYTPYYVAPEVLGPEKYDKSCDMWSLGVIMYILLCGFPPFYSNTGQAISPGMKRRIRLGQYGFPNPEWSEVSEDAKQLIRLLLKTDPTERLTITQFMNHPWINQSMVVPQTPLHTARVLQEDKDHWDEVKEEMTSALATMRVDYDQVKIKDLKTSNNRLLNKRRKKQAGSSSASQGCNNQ
Chain of MAP kinase-activated protein kinase 2 (Homo sapiens) (P49137 whole entry, looked up): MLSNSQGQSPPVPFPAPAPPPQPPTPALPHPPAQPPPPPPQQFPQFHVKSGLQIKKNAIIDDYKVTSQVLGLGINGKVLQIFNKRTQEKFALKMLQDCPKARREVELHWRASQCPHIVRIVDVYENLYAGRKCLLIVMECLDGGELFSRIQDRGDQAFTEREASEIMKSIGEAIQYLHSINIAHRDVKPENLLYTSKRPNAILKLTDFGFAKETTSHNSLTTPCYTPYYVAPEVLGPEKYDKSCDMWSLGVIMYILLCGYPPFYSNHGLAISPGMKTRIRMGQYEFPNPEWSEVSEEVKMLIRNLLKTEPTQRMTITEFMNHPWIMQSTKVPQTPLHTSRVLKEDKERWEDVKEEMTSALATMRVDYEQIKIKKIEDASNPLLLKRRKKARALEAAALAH
Chain of Calcium/calmodulin-dependent protein kinase type II subunit delta (Homo sapiens) (Q13557 whole entry): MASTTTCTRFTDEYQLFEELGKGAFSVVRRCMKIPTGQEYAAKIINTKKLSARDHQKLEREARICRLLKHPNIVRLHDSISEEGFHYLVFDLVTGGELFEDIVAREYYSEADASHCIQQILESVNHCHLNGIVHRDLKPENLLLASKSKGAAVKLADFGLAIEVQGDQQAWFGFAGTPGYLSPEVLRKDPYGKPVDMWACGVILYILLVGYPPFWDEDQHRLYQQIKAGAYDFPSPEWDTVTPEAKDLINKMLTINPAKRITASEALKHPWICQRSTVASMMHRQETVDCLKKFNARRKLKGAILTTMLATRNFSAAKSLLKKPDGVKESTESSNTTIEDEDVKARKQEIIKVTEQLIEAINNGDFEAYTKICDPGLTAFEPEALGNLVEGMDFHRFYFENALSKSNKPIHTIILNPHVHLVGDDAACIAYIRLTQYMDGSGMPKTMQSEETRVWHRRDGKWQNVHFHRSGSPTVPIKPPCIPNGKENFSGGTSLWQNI

| SMILES | inhibition [1] | inhibition [2] | inhibition [3] | inhibition [4] | inhibition [5] | inhibition [6] | inhibition [7] | inhibition [8] | inhibition [9] | inhibition [10] | inhibition [11] | inhibition [12] | inhibition [13] | inhibition [14] | inhibition [15] | inhibition [16] | inhibition [17] | inhibition [18] | inhibition [19] | inhibition [20] |
| --- | --- | --- | --- | --- | --- | --- | --- | --- | --- | --- | --- | --- | --- | --- | --- | --- | --- | --- | --- | --- |
| CCCN1CCC(Oc2cc(Nc3nc(Nc4cccc(F)c4C(N)=O)c4cc[nH]c4n3)c(OC)cc2Cl)CC1 | 4.06% | 3.15% | 16.5% | 9.59% | 31.1% | 1.9% | 3.67% | 1.65% | 33.6% | 0.88% | 16.8% | -2.33% | -0.08% | -0.66% | 10.3% | -0.67% | -1.22% | 2.97% | -0.83% |  |
| Cc1cccc(-c2n[nH]cc2-c2ccc3ncccc3n2)n1 | -0.05% | 0.08% | 2.08% | 1.14% | 2.81% | 2.24% | 1.66% | -0.67% | -0.16% | 0.65% | 0.85% |  | 0.61% | -0.07% | 0.58% | 2.89% | 1% | 1.95% | -0.37% | -5.57% |
| Nc1nc(-c2ccccn2)c(-c2ccc3ncccc3n2)s1 | 2.01% | 0.62% | 2.75% | -0.73% | -1.69% | 4.2% | 6.33% | 2.16% | 4.44% | 4.05% | 3.99% | 0.14% | 2.05% | 2.02% | 1.5% | 3.66% | 3.28% | 6.18% | 2.5% | -0.77% |
| CCc1cccc(NC(=O)Nc2ccc(Oc3ccc4nc(NC(=O)OC)[nH]c4c3)cc2)c1 | 3.77% | 1.51% | 2.63% | 0.16% | -2.32% |  | -6.72% | -4.84% | -2.63% | -5.09% | -5.23% | 6.75% | -0.49% | -1.61% | -2.74% | -3.85% | 1.69% | 0.31% | 1.5% | 1.42% |
| COc1cc(C)c(NC(=O)CN(C)C)cc1Nc1nc(Nc2cccc(F)c2C(N)=O)c2cc[nH]c2n1 | 8.59% | 4.57% | 14.2% | 9.62% | 40% | -4.03% | -1.09% | 40.2% | 76.2% | 1.58% | 35% | 1.99% | 0.89% | 0.73% | 3.1% | 3.56% | -0.37% | 1.38% | -0.27% |  |
| NC(=O)c1cccc(Nc2nccc(Nc3cccc4[nH]ncc34)n2)c1 | -1.01% | -1.68% | 3.58% | 1.19% | 2.27% | 1.94% | 44.1% | -2.95% | 9.48% | 0.17% | 0.2% |  | -2.49% | -2.06% | -2.55% | -2.42% | -1.84% | 11.7% | 2.03% | 0.29% |
| Cn1cc(C=C2C(=O)Nc3cccnc32)c2ccccc21 | 3.18% | 2.44% | 6.23% | 0.47% | -0.07% | 0.66% | 7.2% | 2.65% | 15.6% | 2.44% | 7.28% | 0.87% | 0.71% | 1.83% | 2.19% | 5.11% | 3.55% | 9.52% | 4.73% | 3.71% |
| CCn1c(-c2nonc2N)nc2cncc(C(=O)N3CC[C@H](N)C3)c21 | 3.64% | 4.1% | 4.33% | 1.7% | -0.55% | 4.56% | 6.37% | 1.1% | 1.86% | 5.74% | 8.64% | 0.17% | 1.77% | 1.78% | 3.01% | 4.01% | 4.67% | 12.8% | 3.75% | -0.36% |
| CC(=O)Nc1cccc(C#Cc2cncnc2Nc2ccc(OCc3cccc(F)c3)c(Cl)c2)n1 | 1.27% | -0.74% | -2.74% | -4.11% | -7.03% | 7.14% | 5.32% | 3.3% | 4.37% | 7.49% | 7.63% | 5.73% | 2.15% | 2.54% | 5.56% | 5.33% | 1.05% | 1.12% | 0.78% | 7.65% |
| NS(=O)(=O)c1cccc(-c2ccc3c(NC(=O)C4CC4)n[nH]c3c2)c1 | -3.57% | -2.03% | -1.61% | -0.79% | -1.58% | 3.4% | 2.13% | -2.9% | -2.43% | 1.4% | 3.03% | 0.34% | -1.6% | -1.12% | 2.07% | 2.74% | 0.18% | 4.41% | 2.87% |  |
| Fc1cccc(COc2ccc(Nc3ncnc4sc(-c5cccs5)cc34)cc2Cl)c1 | -2.43% | -0.89% | 1.53% |  | -0.72% | -6.44% | -5.05% | -6.31% | -6.27% | -9.21% | -9.5% | -1.25% | -2.05% | -2.63% | -4.76% | -5.22% | 0.88% | 2.73% | 0.02% | 2.62% |
| CC(C)=Cc1cccc2c1/C(=N/Nc1ccc(S(N)(=O)=O)cc1)C(=O)N2 | 6.48% | 2.83% | 11.3% | -1.55% | -0.74% | 6.35% | 10.3% | 5.36% | 9.14% | 9.26% | 10.2% | 0.25% | 3.53% | 3.71% | 7.64% | 7.15% | 2.11% | 24.8% | 2.08% |  |
| CN1CCC(C(=O)Nc2n[nH]c3nnc(-c4ccccc4)cc23)CC1 | 3.81% | 3.23% | 3.34% | -0.65% | -2.3% | -2.79% | -0.12% | -1.11% | 3.84% | -2.19% | -2.32% | 0.57% | -0.36% | -0.73% | -1.34% | -1.95% | 4.01% | 5.96% | 3.75% | -0.83% |
| COc1cc2ncn(-c3cc(O[C@H](C)c4ccccc4Cl)c(C(N)=O)s3)c2cc1OC | 7.42% | 5.14% | 19.1% | -2.07% | -0.73% | 3.51% | -0.5% | -2.58% | -0.51% | -5.15% | -9.77% | 0.64% | -0.8% | -0.71% | -2.77% | -0.41% | 5.95% | 31.9% | 3.47% | 1.35% |

Source: ChEMBL document CHEMBL1961873, “Compounds: GSK PKIS; Assays: Nanosyn kinase panel” (2012)
